Source: PubChem
CCHFV vOTU inh: blocks the CCHF virus ovarian tumor domain protease | CCHFV vOTU protease, Pep-AMC fluorescence | inhibition, % at 11.5 µM | hit rate 0.55% among 370,000; in the data active = inhibition above about 30%; also: 0% = vehicle wells with enzyme and 100% = no enzyme wells
DUSP3 inh: inhibitors of human VHR1 phosphatase (DUSP3) | AID 1654 | hit rate 0.52% among 290,000 | recombinant VHR phosphatase, pNPP absorbance | P51452 | inhibition, % at 13.3 µM; in the data active = inhibition above about 50%
Target sequence (P51452 whole entry, looked up): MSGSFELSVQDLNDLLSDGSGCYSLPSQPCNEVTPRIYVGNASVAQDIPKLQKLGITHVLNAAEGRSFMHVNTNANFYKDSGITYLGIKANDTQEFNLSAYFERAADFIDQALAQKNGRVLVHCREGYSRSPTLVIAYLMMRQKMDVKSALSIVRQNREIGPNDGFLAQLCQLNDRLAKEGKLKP
Mtb hypoxia rep: Mtb hypoxia fluorescent reporter inhibition; M. tuberculosis hypoxia-regulated fluorescent reporter, fluorescence; fluorescence inhibition, % (no concentration beside the values); hit rate 0.1% among 300,000; AID 1159583; in the data active = fluorescence inhibition mostly above about 23%, no sharp cut-off; inactive = mostly below about 17%
SARS 3CLpro inh-1: SARS-CoV 3CLpro protease inhibition | P0C6X7 | recombinant SARS-CoV 3CLpro, quenched FRET peptide cleavage | inhibition, % at 6 µM | hit rate 0.14% among 290,000; in the data active = inhibition above about 12%
PriA SSB inh: blocks PriA binding to SSB C-terminal tail | AlphaScreen SSBct-PriA binding, biotinylated peptide | inhibition, % at 33 µM | hit rate 0.6% among 430,000; in the data active = inhibition mostly above about 37%, no sharp cut-off; inactive = mostly below about 20%;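 also: plate controls were negative control peptide for no effect and reference peptide for full effect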
SARS 3CLpro inh-2: confirmation of SARS coronavirus 3C-like protease inhibitors | shares compounds with SARS 3CLpro inh-1 | QFRET protease activity assay, 3CLpro | inhibition, % at 6 µM | hit rate 36% among 380 | AID 1879; in the data active = inhibition above about 13%
Active calls of the source: *; i = inactive; · = not tested or not shown. Most compounds without a hit are left out; they make up all but 1.3% or so of the library.

SMILES	CCHFV vOTU inh	DUSP3 inh	Mtb hypoxia rep	SARS 3CLpro inh-1	PriA SSB inh	SARS 3CLpro inh-2
CC1Cc2ccccc2N1C(=O)Cc1csc2nc(-c3ccc(F)cc3)cn12 (stereo not given)	·	·	·	·	5	·
COC(=O)c1sccc1S(=O)(=O)NCCn1nc(-c2ccccn2)n(C)c1=O	·	·	·	·	2	·
CCCN(CCC)c1ccc(C(=S)N2CCN(C(=S)Nc3ccccc3)CC2)cc1	·	·	·	·	-2	·
CCN(CC)CCC(=O)N1c2ccccc2CCc2ccc(NC(=O)OC)cc21	6	-6	-6	1	6	·
COc1ccc(N(C(=O)Cn2nnc3ccccc32)C2(C(=O)NC3CCCC3)CCCCC2)cc1	13	-6	14	30*	8	43*
CC(C)Oc1cc(NC(=O)CSCC(=O)Nc2cccc(C(F)(F)F)c2)c(Cl)cc1Cl	5	-1	2	17*	-12	1
N#C/C(=C\c1ccc(N2CCOCC2)cc1)c1ccccc1	6	-7	4	3	-10	·
O=C(N/N=C\c1c(O)ccc2ccccc12)c1cncc(Br)c1	-1	26	·	29*	·	26*
COC(=O)C1=C(c2ccccc2OCc2ccccc2)CC2CCC1N2C(=O)NCc1ccc(F)cc1 (stereo not given)	·	·	7	·	·	·
CC(=O)c1ccc2nc(N)sc2c1	·	·	·	·	35	·
O=C(O)c1ccc2ncsc2c1	-9	22	5	17*	4	38*
O=C(CSc1ncnc2scc(-c3ccccc3)c12)Nc1ccc(C(=O)O)cc1	1	23	4	13*	-4	6
O=C(NN1C(=O)/C(=C/c2ccc(O)cc2)SC1=S)c1ccccc1O	8	4	11	13*	-8	-2
CSc1cccc(NC(=O)Cc2ccccc2[N+](=O)[O-])c1	9	-3	-5	14*	-1	6
COc1cc(NC(=O)C2CC(c3cccc(Br)c3)=NO2)cc(OC)c1OC (stereo not given)	-15	13	-7	13*	-9	2
O=C(Oc1ccc2cccc(OC(=O)N3CCOCC3)c2c1)N1CCOCC1	-5	23	·	13*	-6	-1
CCOc1ccc2[nH]cc(S(=O)(=O)c3ccc(F)cc3)c(=O)c2c1	2	46	3	3	-8	·
Cc1ccccc1C(N)=NOC(=O)N1c2ccccc2Sc2ccccc21	·	·	·	·	17	·
O=C(NCC1CC(=O)N(c2ccc(F)cc2)C1)c1ccc(Cl)cc1Cl (stereo not given)	·	·	·	·	3	·
CON=CNC(=O)N1OC[C@@H]2COc3ccc4ccccc4c3[C@@H]21	·	·	·	·	-12	·
CN(C)CCNc1ncnc2sc(-c3ccccc3)cc12	1	-2	14	-1	-6	·
COc1c(Cl)cc(C(=O)NN)cc1Cl	-9	18	7	16*	2	17*
Cc1ccc(S(=O)(=O)N2CCN(S(=O)(=O)c3ccc4c(c3)OCCO4)CC2)cc1	-7	18	9	12*	0	-3
COc1ccc(N(C(=O)Cn2nnc3ccccc32)C(C(=O)NCc2ccco2)c2ccc(C)o2)cc1 (stereo not given)	11	7	·	21*	-6	26*
O=C(Nc1c2c(nn1-c1cccc(Cl)c1)CS(=O)(=O)C2)c1ccc2c(c1)OCO2	-6	30	2	13*	0	1
SMILES	CCHFV vOTU inh	DUSP3 inh	Mtb hypoxia rep	SARS 3CLpro inh-1	PriA SSB inh	SARS 3CLpro inh-2
O=C(N/N=C/c1ccncc1)c1cccc(S(=O)(=O)Nc2ccc(Cl)cc2)c1	7	94	·	62*	i	-1
Cc1cccc(C)c1Nc1nnc(SCC(=O)Nc2ncc(C(F)(F)F)cc2Cl)s1	-2	-2	9	6	-6	·
COc1ccc(Cl)cc1C(=O)Oc1coc(CSc2nnc(NC(=O)C3CC3)s2)cc1=O	·	·	·	·	-2	·
COc1cccc(C(C(=O)NCc2ccco2)N(Cc2ccco2)C(=O)Cn2nnc3ccccc32)c1 (stereo not given)	8	-12	-1	28*	10	40*
C=CCc1c(C)c(C#N)c2nc3ccccc3n2c1Nc1ccc(F)cc1	·	·	·	·	-16	·
CC(=O)NC1C(=O)N(CCN2CCOCC2)c2ccc(F)cc21 (stereo not given)	-9	16	12	12*	-1	45*
Brc1ccccc1-c1noc(-c2cn[nH]c2-c2ccccc2)n1	·	·	·	·	-4	·
CCCCCn1c(CN2CCN(Cc3ccccc3)CC2)nc2c1c(=O)[nH]c(=O)n2C	-2	44	1	13*	-9	2
